Reference: PubChem BioAssay (EPA / NIEHS)
Activity calls are given as the source filed them. Rule for the calls: active = hit-call score of the fitted dose curve at least 0.9, where 1 is the maximum; inactive = score below 0.9.

Columns and labels:
[1] = BSK_3C_SRB: Viability Assessment in the BioMAP Diversity Plus: 3C Assay (AID 2283023); details: primary human endothelial cells (HUVEC);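 note: cells read 24 h after compound dosing; fitted both ways against DMSO so a hit may be signal rise or drop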
How it was run: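 Absorbance at 560 nm of sulforhodamine B-stained (0.1%) total protein served as a cytotoxicity readout in human umbilical vein endothelial cells, 24 h after chemical treatment. Signal was fitted bidirectionally relative to DMSO.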

[2] = BSK_3C_Vis: BioMAP Diversity Plus: 3C Assay for Morphology Visualization (AID 2283025); details: primary human endothelial cells (HUVEC);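 note: fitted both ways so gain or loss versus DMSO counts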
How it was run: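 Human umbilical vein endothelial cells in the 3C system were imaged by light microscopy 24 h after chemical dosing to record cell morphology. Activity was fitted bidirectionally against DMSO as negative control and baseline; the endpoint serves as a background control.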

[3] = read-out: Pselectin, SELP (gene 6403); experiment: BSK_4H_Pselectin: BioMAP Diversity Plus: 4H Assay for Pselectin Biomarker Activity (AID 2283026); details: primary human endothelial cells (HUVEC); actives raise or lower the signal
How it was run: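 Primary human umbilical vein endothelial cells were exposed to test chemical for 24 h, then cell-surface P-selectin was quantified by ELISA. Activity was fitted bidirectionally against DMSO as negative control and baseline.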

[4] = BSK_4H_SRB: Viability Assessment in the BioMAP Diversity Plus: 4H Assay (AID 2283027); details: primary human endothelial cells (HUVEC);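 note: cells exposed to compound for 24 h before staining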
How it was run: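 Human umbilical vein endothelial cells were dosed with chemical and, after 24 h, fixed with 10% TCA, stained with 0.1% sulforhodamine B, and read at 560 nm to give total protein as a cytotoxicity measure. Bidirectional fitting relative to DMSO control.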

[5] = BSK_BE3C_SRB: Viability Assessment in the BioMAP Diversity Plus: BE3C Assay (AID 2283028); details: primary human bronchial epithelial cells
How it was run: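 Cells (human bronchial epithelial, primary) are treated with chemicals, and after 24 h the parallel cultures are fixed in 10% TCA. These are then stained with 0.1% SRB and read at 560 nm. Gain or loss of signal is fitted relative to DMSO.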

[6] = read-out: Thrombomodulin, THBD (gene 7056); experiment: BSK_3C_Thrombomodulin: BioMAP Diversity Plus: 3C Assay for Thrombomodulin Biomarker Activity (AID 2283029); details: primary human endothelial cells (HUVEC); actives raise or lower the signal
How it was run: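 Primary human umbilical vein endothelial cells (3C system) were exposed to chemical for 24 h, then thrombomodulin levels were measured by ELISA. Activity was fitted bidirectionally against the DMSO negative control as baseline.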

[7] = read-out: Urokinase-type plasminogen activator receptor (uPAR), PLAUR (gene 5329); experiment: BSK_4H_uPAR: BioMAP Diversity Plus: 4H Assay for Urokinase-type plasminogen activator receptor (uPAR) Biomarker Activity (AID 2283030); details: primary human endothelial cells (HUVEC); actives raise or lower the signal
How it was run: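 Cell-surface uPAR ELISA signal, measured 24 h after dosing human umbilical vein endothelial cells, was analyzed with bidirectional fitting relative to DMSO. Parallel SRB staining of total protein tracked overt cytotoxicity.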

[8] = read-out: Vascular endothelial growth factor receptor 2 (Homo sapiens) (UniProt P35968); experiment: BSK_4H_VEGFRII: BioMAP Diversity Plus: 4H Assay for Vascular endothelial growth factor receptor 2 (VEGFR2) Biomarker Activity (AID 2283031); details: primary human endothelial cells (HUVEC); actives raise or lower the signal
How it was run: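 ELISA read-out of VEGFRII in primary human umbilical vein endothelium, taken 24 h after chemical treatment. Responses are expressed relative to DMSO, with bidirectional fitting.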

[9] = read-out: Human Leukocyte Antigen - DR isotype (HLADR), HLA-DRA (gene 3122); experiment: BSK_BE3C_HLADR: BioMAP Diversity Plus: BE3C Assay for Human Leukocyte Antigen - DR isotype (HLADR) Biomarker Activity (AID 2283032); details: primary human bronchial epithelial cells; actives raise or lower the signal
How it was run: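 Human primary bronchial epithelial cells in the BE3C system were exposed to chemicals for 24 h, after which HLA-DR levels were quantified by ELISA. Activity was fitted bidirectionally, gain or loss of signal, against DMSO as negative control and baseline.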

[10] = read-out: Interferon-gamma inducible Protein 10 (IP10), CXCL10 (gene 3627); experiment: BSK_BE3C_IP10: BioMAP Diversity Plus: BE3C Assay for Interferon-gamma inducible Protein 10 (IP10) Biomarker Activity (AID 2283034); details: primary human bronchial epithelial cells; actives raise or lower the signal
How it was run: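 Human primary bronchial epithelial cells were exposed to chemicals for 24 hours, after which IP-10 levels were measured by ELISA. Data were fitted bidirectionally against DMSO, which served as the negative control and activity baseline.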

[11] = read-out: Monokine induced gamma interferon (MIG), CXCL9 (gene 4283); experiment: BSK_BE3C_MIG: BioMAP Diversity Plus: BE3C Assay for Monokine induced gamma interferon (MIG) Biomarker Activity (AID 2283035); details: primary human bronchial epithelial cells; actives raise or lower the signal;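 for outcome: MIG protein measured by ELISA in BE3C cultures after 24 h of dosing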
How it was run: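 ELISA read-out of MIG in human lung bronchial epithelial primary cultures, 24 h post-dosing. Bidirectional curve fit vs DMSO baseline.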

[12] = read-out: Transforming growth factor beta 1 (TGFb1), TGFB1 (gene 7040); experiment: BSK_BE3C_TGFb1: BioMAP Diversity Plus: BE3C Assay for Transforming growth factor beta 1 (TGFb1) Biomarker Activity (AID 2283036); details: primary human bronchial epithelial cells; actives raise or lower the signal
How it was run: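 Human primary bronchial epithelial cells (BE3C system) were dosed with chemical and TGF-b1 levels measured by ELISA at 24 h. Activity was fitted bidirectionally relative to DMSO negative control as baseline.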

[13] = read-out: Plasminogen activator inhibitor-1 (PAI1), SERPINE1 (gene 5054); experiment: BSK_BE3C_PAI1: BioMAP Diversity Plus: BE3C Assay for Plasminogen activator inhibitor-1 (PAI1) Biomarker Activity (AID 2283037); details: primary human bronchial epithelial cells; actives raise or lower the signal
How it was run: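 Human primary bronchial epithelial cells were exposed to chemical for 24 h, then PAI-1 was quantified by ELISA. Activity was fitted bidirectionally relative to the DMSO negative control baseline.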

[14] = read-out: Urokinase-type plasminogen activator receptor (uPAR), PLAUR (gene 5329); experiment: BSK_BE3C_uPAR: BioMAP Diversity Plus: BE3C Assay for Urokinase-type plasminogen activator receptor (uPAR) Biomarker Activity (AID 2283039); details: primary human bronchial epithelial cells; actives raise or lower the signal;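 for outcome: cells exposed to compound for one day before measurement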
How it was run: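 Primary human bronchial epithelial cells were dosed with chemical and harvested 24 h later; uPAR was quantified by ELISA. Activity was fitted bidirectionally against DMSO as negative control and baseline.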

[15] = read-out: Interleukin-6 (IL6), IL6 (gene 3569); experiment: BSK_CASM3C_IL6: BioMAP Diversity Plus: CASM3C Assay for Interleukin-6 (IL6) Biomarker Activity for (AID 2283040); details: primary human coronary artery smooth muscle cells; actives raise or lower the signal
[16] = read-out: Tissue plasminogen activator (tPA), PLAT (gene 5327); experiment: BSK_BE3C_tPA: BioMAP Diversity Plus: BE3C Assay for Tissue plasminogen activator (tPA) Biomarker Activity (AID 2283041); details: primary human bronchial epithelial cells; actives raise or lower the signal;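 for outcome: tPA level quantified by ELISA one day after compound addition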
How it was run: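 Human primary bronchial epithelial cells were dosed with chemical and tPA biomarker levels measured by ELISA 24 hours later. Activity was fitted bidirectionally against DMSO as negative control and baseline.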

[17] = read-out: Interleukin-8 (IL8), CXCL8 (gene 3576); experiment: BSK_CASM3C_IL8: BioMAP Diversity Plus: CASM3C Assay for Interleukin-8 (IL8) Biomarker Activity (AID 2283042); details: primary human coronary artery smooth muscle cells; actives raise or lower the signal;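 note: IL-8 protein level quantified by ELISA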
[18] = read-out: Vascular cell adhesion molecule 1 (VCAM1), VCAM1 (gene 7412); experiment: BSK_4H_VCAM1: BioMAP Diversity Plus: 4H Assay for Vascular cell adhesion molecule 1 (VCAM1) Biomarker Activity (AID 2283033); details: primary human endothelial cells (HUVEC); actives raise or lower the signal;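 for outcome: cell-surface VCAM-1 protein measured by ELISA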
How it was run: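 Primary human umbilical vein endothelial cells were exposed to chemicals for 24 h, after which VCAM-1 was quantified by ELISA. Responses were fitted bidirectionally against DMSO as negative control and activity baseline.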

[19] = read-out: urokinase plasminogen activator (uPA), PLAU (gene 5328); experiment: BSK_BE3C_uPA: BioMAP Diversity Plus: BE3C Assay for urokinase plasminogen activator (uPA) Biomarker Activity (AID 2283038); details: primary human bronchial epithelial cells; actives raise or lower the signal;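 note: uPA protein level quantified by ELISA in cell cultures; uPA read one day after compound addition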
How it was run: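 Bronchial epithelial cells (human, primary); chemical 24 h; uPA by ELISA; bidirectional fit vs DMSO. SRB (0.1%, after 10% TCA fixation, 560 nm) in parallel cultures for cytotoxicity.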

Nc1nc(=S)c2[nH]cnc2[nH]1
outcome [1]: inactive
outcome [2]: inactive
outcome [3]: inactive
outcome [4]: inactive
outcome [5]: inactive
outcome [6]: inactive
outcome [7]: inactive
outcome [8]: inactive
outcome [9]: inactive
outcome [10]: inactive
outcome [11]: inactive
outcome [12]: inactive
outcome [13]: inactive
outcome [14]: inactive
outcome [15]: inactive
outcome [16]: inactive
outcome [17]: inactive

CC(=O)O[C@]1(C(C)=O)CC[C@H]2[C@@H]3C=C(Cl)C4=CC(=O)[C@@H]5C[C@@H]5[C@]4(C)[C@H]3CC[C@@]21C
AC50 [1]: 29.8 µM (active)
outcome [2]: inactive
outcome [3]: inactive
outcome [4]: inactive
outcome [5]: inactive
outcome [6]: inactive
AC50 [7]: 14.7 µM (active)
outcome [8]: inactive
AC50 [9]: 19.3 µM (active)
outcome [18]: inactive
AC50 [10]: 33.4 µM (active)
AC50 [11]: 31 µM (active)
AC50 [12]: 31.5 µM (active)
AC50 [13]: 20 µM (active)
AC50 [14]: 32.4 µM (active)
outcome [15]: inactive
AC50 [16]: 34.9 µM (active)
outcome [17]: inactive

Cc1cn([C@H]2C=C[C@@H](CO)O2)c(=O)[nH]c1=O
outcome [1]: inactive
outcome [2]: inactive
outcome [3]: inactive
outcome [4]: inactive
outcome [5]: inactive
outcome [6]: inactive
outcome [7]: inactive
outcome [9]: inactive
outcome [18]: inactive
outcome [10]: inactive
outcome [11]: inactive
outcome [12]: inactive
outcome [13]: inactive
outcome [14]: inactive
outcome [15]: inactive
outcome [16]: inactive
outcome [17]: inactive

CC(C)OC(=O)C(C)(C)Oc1ccc(C(=O)c2ccc(Cl)cc2)cc1
AC50 [1]: 14.8 µM (active)
AC50 [2]: 39 µM (active)
AC50 [3]: 32.8 µM (active)
outcome [4]: inactive
outcome [5]: inactive
outcome [7]: inactive
outcome [9]: inactive
AC50 [18]: 17 µM (active)
outcome [10]: inactive
outcome [11]: inactive
outcome [12]: inactive
outcome [13]: inactive
outcome [19]: inactive
outcome [14]: inactive
outcome [15]: inactive
outcome [16]: inactive
outcome [17]: inactive

Cc1ccc(C(C)(C)C)c(O)c1
outcome [1]: inactive
outcome [2]: inactive
outcome [3]: inactive
outcome [4]: inactive
outcome [5]: inactive
AC50 [6]: 31.3 µM (active)
outcome [7]: inactive
outcome [9]: inactive
outcome [18]: inactive
outcome [10]: inactive
outcome [11]: inactive
outcome [12]: inactive
outcome [13]: inactive
outcome [19]: inactive
outcome [14]: inactive
outcome [15]: inactive
outcome [16]: inactive
outcome [17]: inactive

CO[C@@H]1COCC[C@@H]1N[C@@H]1CC[C@@](C(=O)N2CCc3ncc(C(F)(F)F)cc3C2)(C(C)C)C1
outcome [1]: inactive
outcome [2]: inactive
outcome [3]: inactive
outcome [4]: inactive
outcome [5]: inactive
outcome [6]: inactive
outcome [7]: inactive
outcome [9]: inactive
outcome [18]: inactive
outcome [10]: inactive
outcome [11]: inactive
outcome [12]: inactive
outcome [13]: inactive
outcome [14]: inactive
outcome [15]: inactive
outcome [16]: inactive
outcome [17]: inactive

CS(=O)(=O)c1ccc([C@@H](C[C@H]2CCC(=O)C2)C(=O)Nc2cnccn2)cc1Cl
outcome [1]: inactive
outcome [2]: inactive
outcome [3]: inactive
outcome [4]: inactive
outcome [5]: inactive
outcome [6]: inactive
outcome [7]: inactive
outcome [9]: inactive
outcome [18]: inactive
outcome [10]: inactive
outcome [11]: inactive
outcome [12]: inactive
outcome [13]: inactive
outcome [14]: inactive
outcome [15]: inactive
outcome [16]: inactive
outcome [17]: inactive

CC(C)COC(=O)CCCCC(=O)OCC(C)C
outcome [1]: inactive
outcome [2]: inactive
outcome [3]: inactive
outcome [4]: inactive
outcome [5]: inactive
outcome [6]: inactive
outcome [7]: inactive
outcome [9]: inactive
outcome [18]: inactive
outcome [10]: inactive
outcome [11]: inactive
outcome [12]: inactive
outcome [13]: inactive
outcome [14]: inactive
outcome [15]: inactive
outcome [16]: inactive
outcome [17]: inactive
